Screens from PubChem.
Rows were chosen to be rich in hits. Some 3% of all compounds tested hit in one or more screens of this group.
SENP6 block – SENP6 protease inhibitors, primary screen, biochemical, luminescence, uHTS; Sentrin-specific protease 6 (Homo sapiens), Q9GZR1; Recombinant SENP6 catalytic domain, aminoluciferin luminescence; inhibition, % at 10 µM; actives 1.8% (n = 330,000); AID 2599, 2010;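 active means inhibition above about 50% at the single tested dose, limit read from the data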;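 further: plate controls were DMSO wells with enzyme for no effect and DMSO wells lacking enzyme for full effect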
Target sequence (Q9GZR1 628-1112 limits assumed): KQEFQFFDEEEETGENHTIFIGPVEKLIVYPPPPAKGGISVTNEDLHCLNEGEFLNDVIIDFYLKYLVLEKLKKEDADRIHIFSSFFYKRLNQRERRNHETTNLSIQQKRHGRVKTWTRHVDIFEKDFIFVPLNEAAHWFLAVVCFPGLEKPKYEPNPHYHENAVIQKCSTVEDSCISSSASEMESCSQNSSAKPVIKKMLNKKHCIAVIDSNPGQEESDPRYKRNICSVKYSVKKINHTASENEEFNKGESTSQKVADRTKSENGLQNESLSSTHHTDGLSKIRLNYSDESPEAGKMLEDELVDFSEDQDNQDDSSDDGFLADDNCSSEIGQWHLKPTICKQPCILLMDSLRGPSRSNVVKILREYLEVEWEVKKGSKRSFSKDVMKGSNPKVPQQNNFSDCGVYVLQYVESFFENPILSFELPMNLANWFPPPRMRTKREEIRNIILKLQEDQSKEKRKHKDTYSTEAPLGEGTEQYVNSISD
PPC-1+TRAIL kill – compounds killing PPC-1 cancer cells with TRAIL present, primary screen, TRAIL potentiator project, ATPLite luminescence, uHTS. PPC-1 cells + TRAIL, ATPLite viability luminescence. cell killing (% activity), % at 4 µM or 5 µM. actives 0.41% (n = 220,000);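 active means cell killing above 50% in the first pass at 4 µM, then a duplicate retest at 5 µM averaging 50% or more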;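 further: plate controls were cells with TRAIL plus DMSO for no effect and medium-only wells lacking cells for full effect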
TRAIL sens C8 – viability loss with TRAIL in NB7+C8 cells, primary screen, TRAIL sensitizer project, cell-based, ATPlite luminescence; inhibition (viability loss, TRAIL sensitization), % at 10 µM; actives 1% (n = 360,000);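 active means compounds causing at least 50% loss of cell viability in the single-dose screen, relative to plate controls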
SENP8 block-1 – human SENP8 protease inhibitors, primary screen, biochemical, fluorescence, Nedd8 protein substrate, uHTS; AID 602440, 2012; Sentrin-specific protease 8 (Homo sapiens), Q96LD8; actives 0.64% (n = 360,000); inhibition, % at 20 µM; recombinant SENP8; in the data active means inhibition mostly above about 40%, no sharp cut-off; inactive means mostly below about 27%
SENP7 block – SENP7 protease inhibitors, primary screen, biochemical, luminescence, uHTS; Sentrin-specific protease 7 (Homo sapiens), Q9BQF6; recombinant SENP7, Z-RLRGG-aminoluciferin luminescence, 40 min; inhibition, % at 5 µM; actives 1.5% (n = 330,000); AID 434973, 2010;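 active means inhibition above about 50% at the single test dose, limit read from the data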;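 further: plate controls were DMSO with enzyme for no effect and no enzyme buffer wells for full effect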
SENP8 block-2 – SENP8 protease inhibitors, primary screen, biochemical, luminescence; actives 1.2% (n = 330,000); inhibition, % at 10 µM; Sentrin-specific protease 8 (Homo sapiens), Q96LD8; purified SENP8, Z-RLRGG-aminoluciferin cleavage; AID 2540, 2010; in the data active means inhibition above about 50%
SENP8 conf – SENP8 protease inhibitors, retest, confirmation, biochemical, luminescence, single concentration; shares compounds with SENP7 block; Recombinant SENP8, Z-RLRGG-aminoluciferin luminescence, 60 min; inhibition, % at 12.5 µM; actives 40% (n = 6,200); AID 488912, 2010;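 active means mean inhibition across replicates above about 50%, limit read from the data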
SENP6 confirm – SENP6 protease inhibitors, confirmation, biochemical, luminescence, single concentration | shares compounds with SENP7 block | recombinant SENP6, Z-RLRGG-aminoluciferin luminescence | inhibition, % at 12.5 µM | actives 58% (n = 6,200)
SENP7 confirm – SENP7 protease inhibitors, retest, confirmation, biochemical, luminescence, single concentration | recombinant SENP7, Z-RLRGG-aminoluciferin luminescence, 40 min | actives 69% (n = 6,200) | shares compounds with SENP7 block | AID 488917, 2010 | inhibition, % at 12.5 µM
Casp3 SENP sel – caspase-3 protease inhibitors, confirmation, selectivity assay for SENP inhibitor project, biochemical, single concentration; shares compounds with SENP7 block; purified caspase-3, Z-DEVD-aminoluciferin luminescence, 60 min; inhibition, % at 12.5 µM; actives 60% (n = 6,200);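 active means mean inhibition above about 50%, limit read from the data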;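 further: plate controls were enzyme with DMSO for no effect and wells without caspase-3 for full effect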
Target sequence (P42574 28-227 limits assumed): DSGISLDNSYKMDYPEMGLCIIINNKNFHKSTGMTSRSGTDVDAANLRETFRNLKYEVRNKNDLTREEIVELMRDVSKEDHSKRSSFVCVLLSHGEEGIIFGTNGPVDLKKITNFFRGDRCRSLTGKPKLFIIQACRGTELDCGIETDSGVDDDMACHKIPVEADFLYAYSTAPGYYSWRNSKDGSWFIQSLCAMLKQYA
SENP luc ctr – luminescence interference (SENP counter-screen). inhibition, % at 12.5 µM. actives 39% (n = 6,200). shares compounds with SENP7 block. Pre-incubated SENP8/Z-RLRGG-aminoluciferin, luciferase luminescence interference;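 active means mean inhibition above about 50% when retested at one dose, limit read from the data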;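 further: plate controls were DMSO wells with completed reaction for no effect and substrate without enzyme for full effect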
Active calls of the source: *; i = inactive; nt = not tested or not shown.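 How the source made its calls, unless noted: active means mean inhibition above about 50% in the one-dose retest (limit read from the data); inactive means the rest.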

SMILES	SENP6 block	PPC-1+TRAIL kill	TRAIL sens C8	SENP8 block-1	SENP7 block	SENP8 block-2	SENP8 conf	SENP6 confirm	SENP7 confirm	Casp3 SENP sel	SENP luc ctr
CN(CC(=O)Nc1ccc(F)c(F)c1F)C(=O)c1ccc2c(c1)S(=O)(=O)N=C1CCCCCN12	-10.6	nt	-5.8	9.1	-10.3	0.6	nt	nt	nt	nt	nt
COC(=O)COc1ccc2cc(-c3ccccc3)c(=O)oc2c1	55.3*	nt	4.3	-399.5	49.8	34.4	16.0	44.1	7.1	23.1	2.5
Cc1ccc(NC(=O)COC(=O)Cc2cccs2)cc1S(=O)(=O)N1CCOCC1	1.8	nt	-5.6	-21.5	-4.5	3.5	nt	nt	nt	nt	nt
Cc1ccccc1NS(=O)(=O)c1nnc(NC(=O)C(C)C)s1	0.3	nt	-11.3	7.2	-1.6	9.5	nt	nt	nt	nt	nt
COc1ccc(CCNC(=O)CCCCCN2C(=O)[C@@H]3Cc4ccccc4CN3C2=O)cc1OC	-37.8	nt	-13.2	4.1	-6.0	-5.5	nt	nt	nt	nt	nt
Fc1ccc(NC(=S)Nc2cccc3ccccc23)cc1	65.3*	nt	8.4	-495.9	21.9	44.1	-6.1	-5.8	-8.5	-5.2	-4.0
O=C(/C=C/c1ccc(Cl)c(Cl)c1)N1CCc2ccccc21	9.2	-0.4	28.7	15.3	66.4*	-12.4	-12.6	-8.0	-6.5	8.0	0.6
Cc1ccc(OCc2ccc(C(=O)N3CCOCC3)cc2)cc1C	83.2*	9.4	1.4	33.3	89.9*	74.9*	-7.4	73.7*	94.4*	83.8*	80.2*
O=[N+]([O-])c1ccc(N/N=C/c2cccc(O)c2O)c(S(=O)(=O)N2CCOCC2)c1	-1.2	16.4	21.6	6.8	13.4	7.7	nt	nt	nt	nt	nt
CCC(C)NC(=O)CCSc1ccc(C)cc1 (centres undefined)	-8.9	15.5	-8.2	9.1	10.5	0.7	nt	nt	nt	nt	nt
CCOC(=O)c1c(C)[nH]c(C(=O)Nc2ccc3c(c2)OCO3)c1C	16.1	14.9	nt	nt	83.7*	59.5*	8.8	80.5*	96.5*	79.4*	48.3
Cc1cc(C)nc(Nc2nc(C(N)Cc3ccc(C(F)(F)F)cc3)cs2)n1 (centres undefined)	nt	nt	38.8	-8.7	nt	nt	nt	nt	nt	nt	nt
CCC(C)NC(=O)COc1ccc(OCc2ccccc2)cc1 (centres undefined)	-19.2	13.1	-3.5	9.9	-0.5	-2.8	nt	nt	nt	nt	nt
Cc1ccccc1NCC(=O)N/N=C/c1ccc([N+](=O)[O-])cc1	4.6	2.5	14.7	19.2	-7.6	-3.4	nt	nt	nt	nt	nt
Nc1cccc(C(=O)OCC(=O)Nc2cccc3c2C(=O)c2ccccc2C3=O)c1	-13.4	16.8	-3.0	29.5	3.4	-7.6	nt	nt	nt	nt	nt
CCOc1ccc(-c2c(C(=O)N/N=C/c3ccc(Cl)cc3)nnn2-c2nonc2N)cc1	6.0	nt	2.2	-12.2	5.0	-5.9	nt	nt	nt	nt	nt
CC(C)(C)NC(=O)C1c2ccccc2OCC(=O)N1Cc1ccc2c(c1)OCO2 (centres undefined)	nt	nt	-2.2	8.7	nt	nt	nt	nt	nt	nt	nt
CC1Cc2cccc3c(O)c(C(=O)c4nn[nH]n4)c(=O)n1c23 (centres undefined)	-2.4	10.0	16.6	10.0	-1.2	-8.4	nt	nt	nt	nt	nt
CC1(C(=O)NCc2cccs2)CCN1C(=O)Cc1cccc2ccccc12 (centres undefined)	nt	nt	12.1	7.9	nt	nt	nt	nt	nt	nt	nt
Cn1cccc1/C=C1\CCc2ccccc2C1=O	100.2*	7.9	61.1*	-11.6	42.6	95.4*	97.5*	98.3*	101.6*	96.8*	96.0*
COc1cc(OC)cc(-c2nc3cc(C)ccc3o2)c1	97.0*	28.7	25.7	-39.4	98.4*	94.5*	95.4*	97.4*	101.1*	94.4*	93.2*
CC1CCCC(NC(=O)C2CCN(S(=O)(=O)c3cccc4nonc34)CC2)C1C (centres undefined)	-20.2	nt	-1.1	4.5	-0.7	2.0	nt	nt	nt	nt	nt
O=C(CN1CCC(n2nnc3cc(F)ccc32)CC1)NCCc1nc2ccccc2[nH]1	13.6	5.7	-11.9	12.7	52.3*	1.9	9.9	9.2	3.4	-2.6	-2.1
NS(=O)(=O)c1ccc(NC2=CC(=O)C(=O)c3ccccc32)cc1	87.1*	nt	63.9*	49.6*	42.1	87.7*	12.1	94.3*	83.9*	14.0	15.4
CC(C)(C)C(=O)CSc1ncnc2c1cnn2-c1ccccc1	-42.1	25.0	18.8	-35.9	16.4	-16.0	nt	nt	nt	nt	nt
SMILES	SENP6 block	PPC-1+TRAIL kill	TRAIL sens C8	SENP8 block-1	SENP7 block	SENP8 block-2	SENP8 conf	SENP6 confirm	SENP7 confirm	Casp3 SENP sel	SENP luc ctr
COc1ccc(/C=N/OCC(=O)OCC(=O)N(C)c2ccccc2)cc1	5.8	nt	24.8	4.3	23.3	-3.2	nt	nt	nt	nt	nt
Cc1ccc(S(=O)(=O)c2c(C)cc(C)nc2Cl)cc1	61.9*	-6.4	-7.2	27.9	2.4	2.6	2.4	-0.2	-4.8	-4.8	-3.0
COc1ccc2[nH]c3c(c2c1)CCn1c-3nc2ccccc2c1=O	26.2	45.5	49.1	i	80.5*	-8.2	7.1	10.4	23.1	17.8	4.5
CN(C(=O)c1cc2c(s1)-c1ccccc1S(=O)(=O)C2)c1ccccc1	-6.9	5.6	13.7	21.5	-1.7	-2.6	nt	nt	nt	nt	nt
CC1CCCN(S(=O)(=O)c2ccc3c(c2)c(=O)nc2ccccn23)C1 (centres undefined)	-4.4	nt	-12.6	-307.0	-0.5	0.4	nt	nt	nt	nt	nt
CN=C(Nc1cccnc1)c1ccccc1	-2.1	nt	-10.8	7.0	-5.7	-15.9	nt	nt	nt	nt	nt
CN(CC(=O)Nc1ccccc1Cl)C(=O)COC(=O)c1ccc([N+](=O)[O-])s1	70.4*	nt	-4.5	14.9	16.3	68.7*	78.3*	85.0*	27.9	49.3	-10.4
Fc1ccc(NC(=S)Nc2cccc3ccccc23)cc1F	62.4*	nt	2.5	-388.0	20.5	48.2	10.7	5.9	15.5	10.9	9.4
Cc1cc(C(=O)Nc2sc3c(c2C#N)CCCCC3)cs1	57.2*	16.2	28.2	-19.9	76.7*	30.7	15.7	38.2	40.3	23.1	16.0
CC(C)CSC1=NSC2=NC(=O)/C(=C\c3cccs3)C(=N)N12	68.3*	19.3	12.1	10.1	10.8	34.2	51.1*	53.1*	47.8	28.4	39.3
CCCCNc1nc2c(c(=O)n(Cc3ccccc3)c(=O)n2C)n1C	-0.7	nt	1.3	12.2	-2.3	-10.4	nt	nt	nt	nt	nt
